The list is not random: actives were taken first. Their share in the collection is about 4%.
esBAF inh = blocks esBAF chromatin remodeling in mouse ES cells; Bmi1-luciferase knock-in reporter, 24 h; 100% = twice the neutral-well signal; reporter increase, % at 12.5 µM; actives 2% (n = 350,000); in the data active means activation above about 40%; inconclusive means no clear call, values can overlap the other calls;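 further: a rise in the Bmi1 reporter signal indicates esBAF inhibition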
PAX8 inh HTS = lowers PAX8-driven luciferase in RMG-I cells | actives 1.2% (n = 360,000) | inhibition, % at 12.6 µM | RMG-I TPO-luciferase reporter, SteadyGlo, 24 h;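 active means mean replicate inhibition at least 60% with every replicate also reaching 60%; inconclusive means only one of the two criteria is met; inactive means mean below 60% and not all replicates reaching 60%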;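 further: luciferase light reporting Pax8 driven TPO promoter activity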
EWS-Fli inh = blocks EWS/Fli oncoprotein-driven transcription; A673 NR0B1-luciferase reporter, viability-normalised; inhibition, % at 12.6 µM; actives 0.67% (n = 350,000); AID 651661;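 active means mean inhibition of at least 50% after viability correction, with every replicate also passing that limit; inconclusive means mean reaches 50% but only one of two replicates passes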;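 further: firefly luciferase signal divided by Alamar Blue viability fluorescence both relative to DMSO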
MITF TRPM1 inh = inhibitors of MITF-driven TRPM1 promoter in melanoma cells. AID 488899. inhibition, % at 12.5 µM. SK-MEL-5 TRPM1 promoter luciferase, 24 h. actives 0.83% (n = 330,000);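 active means mean inhibition across replicates of 60% or more, whatever share of single replicates reaches that level; inconclusive means some that reach 60%, reason not given; inactive means mean inhibition across replicates below 60%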
MITF TRPM1 HTS = activators of MITF-driven TRPM1 promoter activity in SK-MEL-5 cells; SK-MEL-5 TRPM1-promoter luciferase, 24 h; % of positive control, neutral wells = 0; activation, % at 12.5 µM; actives 0.75% (n = 300,000); AID 588334;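 active means mean activation of at least 80% with every replicate also reaching 80%; inconclusive means mean reaches 80% but some replicate falls short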
Wnt act = activators of Wnt/beta-catenin signaling; activation, % at 9.35 µM; AID 743398; Wnt/beta-catenin reporter cell assay, activator, plate reader; actives 1.2% (n = 300,000); in the data active means activation above about 30%, passing the limit was not always enough; inconclusive means no clear call, values can overlap the other calls
Hits are given with their value; i = inactive; ? = inconclusive; nt = no result given.

SMILES	esBAF inh	PAX8 inh HTS	EWS-Fli inh	MITF TRPM1 inh	MITF TRPM1 HTS	Wnt act
COc1ccc(Cl)cc1C(=O)Nc1cccnc1	i	i	i	i	nt	i
CC(=O)Nc1ccc(-c2ccnc3c2CC(C(=O)NCCc2ccccc2)O3)cc1 (centres undefined)	i	nt	i	nt	nt	i
CC(C)NC(=O)N[C@H]1CC[C@@H](CC(=O)N2CCCCC2)O[C@H]1CO	i	i	i	nt	nt	nt
Cc1noc(C)c1NC(=O)N(C)C[C@H]1OCCCC[C@@H](C)Oc2ccc(NC(=O)c3ccncc3)cc2C(=O)N([C@H](C)CO)C[C@@H]1C	i	i	i	nt	nt	nt
CN1CCN(C(=S)SCc2nc(N)nc(Nc3ccc(F)cc3)n2)CC1	nt	i	i	i	i	i
CCS(=O)(=O)N1Cc2ccccc2CC1C(=O)NCc1cccc(OC)c1 (centres undefined)	nt	i	i	i	91	i
COc1ccc(CN(C(=O)/C=C/C(=O)c2ccc(OC)cc2O)C(C(=O)NC2CCCCC2)c2ccncc2)cc1 (centres undefined)	nt	i	i	i	i	i
Cc1ccc(-c2ccc([C@@H]3[C@@H](CO)N4C(=O)CN(C(=O)Nc5cccc(F)c5)C[C@@H]34)cc2)cc1	nt	nt	i	nt	nt	nt
C[C@H](CO)N1C[C@H](C)[C@H](CN(C)C(=O)Nc2ccc(F)cc2)Oc2ncc(C#C[C@@H](C)O)cc2C1=O	i	nt	i	nt	nt	nt
N#Cc1ccc(NC(=O)COC(=O)C2CCC2)cc1	i	113	i	nt	nt	i
CCOC(=O)c1sc(NC(=O)Nc2ccc(Cl)cc2)cc1C	nt	i	nt	i	i	i
CN=c1scc(-c2ccc([N+](=O)[O-])cc2)n1/N=C/c1ccco1	i	i	i	i	i	i
CN1c2ccc(-c3cccc(F)c3)cc2[C@@H]2[C@@H](CCN2C(=O)Cc2ccccc2)[C@@H]1CO	i	75	i	nt	nt	nt
Cc1noc(C)c1NC(=O)Nc1ccc2c(c1)C(=O)N([C@H](C)CO)C[C@@H](C)[C@H](CN(C)C(=O)Nc1ccccc1)O2	i	nt	i	nt	nt	nt
C[C@@H]1CN([C@@H](C)CO)C(=O)c2cc(Br)cnc2O[C@H]1CN(C)C(=O)C1CCC1	nt	nt	i	nt	nt	nt
O=C(CSc1nccn(-c2ccc3c(c2)OCCO3)c1=O)Nc1ccccc1	49	nt	i	i	i	i
C[C@@H]1CCCCO[C@H](CN(C)Cc2ccc3c(c2)OCO3)[C@@H](C)CN([C@H](C)CO)C(=O)c2cc(NC(=O)Nc3ccc(C(F)(F)F)cc3)ccc2O1	i	i	i	nt	nt	nt
C[C@H](CO)N1C[C@H](C)[C@@H](CN(C)Cc2ccc(C(=O)Nc3ccccc3N)cc2)Oc2ccc(NC(=O)Nc3ccc(F)cc3)cc2C1=O	i	nt	i	nt	nt	nt
CNC[C@@H]1OCCCC[C@H](C)Oc2ccc(NC(=O)NC3CCCCC3)cc2C(=O)N([C@H](C)CO)C[C@@H]1C	i	i	i	nt	nt	nt
COc1ccc(S(=O)(=O)Nc2ccc3c(c2)CC(=O)N([C@H](C)CO)C[C@H](C)[C@H](CN(C)C(=O)Nc2ccc(F)cc2)O3)cc1	i	i	i	nt	nt	nt
O=C(Nc1ccccc1O)c1csc2c1CCCC2	nt	i	i	i	i	38
COc1cc2sc3ccc(C#Cc4ccccn4)cc3c(=O)c2cc1OC	i	i	i	i	i	i
O=C(Nc1cccc(F)c1)N1CCCCN2[C@H](CO)[C@H](c3ccc(C#Cc4ccccc4)cc3)[C@H]2C1	nt	?	73	nt	nt	nt
C[C@@H]1CN([C@H](C)CO)C(=O)c2cccc(NC(=O)NC3CCCCC3)c2O[C@@H]1CN(C)C(=O)Nc1cccc2ccccc12	i	i	i	nt	nt	nt
CN(C)/C=N/c1cnc(C(=O)c2ccc(Cl)cc2)n1C	45.4	nt	nt	i	?	nt
SMILES	esBAF inh	PAX8 inh HTS	EWS-Fli inh	MITF TRPM1 inh	MITF TRPM1 HTS	Wnt act
Cc1c(C(=O)Nc2cc(F)ccc2F)sc2nc3n(c(=O)c12)CCCCC3	70.9	i	i	i	i	i
COc1cc(/C=C/c2ccc3cccc(O)c3n2)c(Br)cc1O	40	i	i	i	i	i
Cc1ccc(-c2cnc3c(c2)C(=O)N([C@@H](C)CO)C[C@H](C)[C@@H](CN(C)S(C)(=O)=O)O3)cc1	i	i	i	nt	nt	nt
Cc1c(C(=O)Nc2nccs2)oc2ccc(F)cc12	i	i	i	i	i	38.0
Cc1cc(S(=O)(=O)c2ccc(Cl)cc2)nc(S(=O)(=O)c2ccc(Cl)cc2)c1C#N	i	83	64	nt	nt	i
Cc1noc(C)c1S(=O)(=O)Nc1ccc2c(c1)C(=O)N([C@@H](C)CO)C[C@H](C)[C@H](CN(C)C(=O)Nc1ccc(C(F)(F)F)cc1)OCCCC[C@H](C)O2	i	89	i	nt	nt	nt
COc1cc(Cl)ccc1OCc1cc(C(=O)N2CCCCCC2)no1	45	i	nt	i	i	i
COCCNC(=O)c1cc2sc3ccccc3c2s1	i	i	nt	i	nt	46
COCC(=O)N1CC2(C1)[C@@H](c1ccc(-c3ccc(F)cc3)cc1)[C@@H](CO)N2C(C)=O	nt	nt	i	nt	nt	nt
COc1cccc(NC(=O)c2ccc3c(c2)N(C)CCS3)c1	50.5	i	i	i	i	50.5
Cc1noc(C)c1S(=O)(=O)Nc1ccc2c(c1)C(=O)N([C@H](C)CO)C[C@H](C)[C@@H](CN(C)C(=O)Nc1ccc(C(F)(F)F)cc1)OCCCC[C@H](C)O2	i	86	i	nt	nt	nt
CCOc1ccc(-c2c[n+]3c(n2-c2ccccc2)CCCCC3)cc1	nt	80	i	i	i	i
COc1ccc(Cn2c(/C=C/c3ccccc3)nc3ccccc32)cc1	?	i	nt	i	86.6	84.0
COCc1cc(CN2CCCC2)c(O)c2ncccc12	i	nt	nt	i	i	nt
COc1ccc(/C=C2/SC(=S)N(CCCC(=O)Nc3ccc(O)cc3)C2=O)cc1OC	nt	nt	i	i	i	i
Cc1ccc(-n2c(-c3ccc(Cl)cc3)c[n+]3c2CCC3)cc1	nt	i	i	i	nt	i
COCC(=O)Nc1ccc2c(c1)C(=O)N(C)[C@H]1CC[C@@H](CC(=O)NCC3CCCCC3)O[C@H]1CO2	i	i	i	nt	nt	nt
C[C@@H]1CN([C@H](C)CO)C(=O)c2cc(NC(=O)Nc3ccc(F)cc3)ccc2O[C@@H](C)CCCCO[C@H]1CN(C)C(=O)Nc1ccc(C(F)(F)F)cc1	i	87	i	nt	nt	nt
Cc1noc(C)c1S(=O)(=O)N(C)C[C@H]1Oc2ccc(N(C)C)cc2CC(=O)N([C@H](C)CO)C[C@H]1C	i	i	i	nt	nt	nt
COc1ccccc1C(=O)N1C[C@H]2[C@@H](c3ccccc31)[C@H](CO)N2C(=O)Cc1ccccc1	i	i	i	nt	nt	nt
CC(=O)N1[C@@H]2Cn3c(ccc(-c4ccccc4)c3=O)[C@H]1[C@@H](C(=O)Nc1ccccc1)[C@@H]2CO	i	nt	i	nt	nt	nt
CCOC(=O)C1CCN(C(=O)c2cc(COc3ccc(OC)c4ccccc34)on2)CC1	57	i	nt	i	i	40
CCC(=O)N1C[C@@H](O)COC[C@H]2O[C@@H](CC(=O)N3CCCCC3)CC[C@@H]21	i	i	i	nt	nt	nt
COc1ccc(S(=O)(=O)N[C@@H]2CC[C@H](CC(=O)NCCc3ccncc3)O[C@@H]2CO)cc1	i	i	i	nt	nt	nt
